Screening data: PubChem BioAssay, several laboratories
Mcl1-Noxa inh = Mcl-1/Noxa binding inhibitors, primary screen, biochemical, TR-FRET, 1536-well. inhibition, % at 21.7 µM. TR-FRET Mcl-1/Noxa peptide binding, 2 h. AID 1022, 2008. actives 1.5% (n = 220,000). Induced myeloid leukemia cell differentiation protein Mcl-1 (Homo sapiens), Q07820;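 active = compounds that cut the protein-peptide binding signal by more than 50% relative to plate controls in a single-dose test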;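 note: His-tagged Mcl-1 with rhodamine Noxa BH3 peptide and terbium anti-His antibody; 0% = Mcl-1 plus Noxa peptide wells and 100% = peptide-only wells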
Target sequence (Q07820 whole entry, looked up): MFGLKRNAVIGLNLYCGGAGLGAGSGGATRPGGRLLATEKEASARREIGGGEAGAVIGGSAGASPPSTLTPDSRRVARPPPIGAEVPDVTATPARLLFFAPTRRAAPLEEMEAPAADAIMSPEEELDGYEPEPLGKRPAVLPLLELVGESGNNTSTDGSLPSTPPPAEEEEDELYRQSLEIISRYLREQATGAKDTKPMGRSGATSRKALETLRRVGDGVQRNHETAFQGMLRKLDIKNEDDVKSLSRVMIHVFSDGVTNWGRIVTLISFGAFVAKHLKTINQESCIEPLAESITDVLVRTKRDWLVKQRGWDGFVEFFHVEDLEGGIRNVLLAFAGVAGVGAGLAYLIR
eIF4E 4G PPI = eIF4E–eIF4G protein interaction inhibitors, primary screen, biochemical, uHTS, TR-FRET, eIF4GI fragment. Eukaryotic translation initiation factor 4E (Mus musculus) + Eukaryotic translation …. inhibition, % at 21.7 µM. TR-FRET eIF4E-eIF4GI(517-606) binding, 2 h. actives 0.37% (n = 220,000);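 note: 0% = full FRET control wells and 100% = background wells lacking eIF4GI fragment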
14-3-3 Bad inh = inhibitors of 14-3-3 zeta/Bad binding, primary screen, biochemical, TR-FRET, bovine 14-3-3 zeta | 14-3-3 protein zeta/delta (Bos taurus), P63103 | TR-FRET 14-3-3zeta/Dy647-pBad peptide displacement, 1 h | inhibition, % at 21.7 µM | actives 0.71% (n = 220,000);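 active = inhibition above about 70%, limit read from the data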;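 note: 0% = full 14-3-3 plus peptide FRET controls and 100% = background without 14-3-3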
Target sequence (P63103 whole entry, looked up): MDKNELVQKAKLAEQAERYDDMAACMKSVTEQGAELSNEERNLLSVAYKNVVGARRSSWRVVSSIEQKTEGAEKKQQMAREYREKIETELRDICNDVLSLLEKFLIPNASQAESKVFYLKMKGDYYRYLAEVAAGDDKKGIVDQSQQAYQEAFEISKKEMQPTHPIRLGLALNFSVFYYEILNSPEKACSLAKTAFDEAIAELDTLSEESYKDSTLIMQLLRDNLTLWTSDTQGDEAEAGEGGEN
Mcl1-Bid inh = Mcl-1/Bid binding inhibitors, primary screen, biochemical, TR-FRET, 1536-well; Induced myeloid leukemia cell differentiation protein Mcl-1 (Homo sapiens), Q07820; TR-FRET Mcl-1/Bid-Dy647 peptide binding; inhibition, % at 21.7 µM; actives 0.97% (n = 220,000); AID 1021, 2008;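 active = compounds that cut the binding signal by more than half at the single screening dose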;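 note: His-tagged Mcl-1 with europium anti-His antibody binding Bid BH3 peptide; 0% = Mcl-1 plus peptide wells and 100% = peptide-only wells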
NCF1 inh = p47phox/p22phox peptide binding inhibitors, primary screen, biochemical, uHTS, NADPH oxidase regulatory subunit. Neutrophil cytosol factor 1 (Homo sapiens), P14598. inhibition, % at 24.7 µM. fluorescence polarization, 2 h. actives 0.53% (n = 220,000). AID 1274, 2008;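 note: 0% = p47phox with labelled peptide and 100% = labelled peptide alone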
Mcl-1 Bim block = inhibitors of Bim peptide binding to Mcl-1, primary screen, biochemical, bead-based flow cytometry, multiplex; Bim peptide-Mcl-1 binding; Induced myeloid leukemia cell differentiation protein Mcl-1 (Homo sapiens), Q07820; actives 0.1% (n = 190,000); inhibition, % at 10 µM; AID 1009, 2008; in the data active = inhibition above about 40%;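 note: 0% = no compound tracer wells and 100% = peptide blocker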
Active calls of the source: *; nt = no result given; + = active, no number; [ ] = another dose, or the depositor's remark. A selection: hits, their analogues and other compounds. The true share with any hit is near 3.3%.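 Rule for the calls, unless noted: active = inhibition above about 30% (limit read from the data); inactive = the rest.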

SMILES	Mcl1-Noxa inh	eIF4E 4G PPI	14-3-3 Bad inh	Mcl1-Bid inh	NCF1 inh	Mcl-1 Bim block
CCOc1ccc2c(c1)C(c1cccs1)=NNC(c1cccnc1)=N2	14	3	0	-15	44*	0
O=C(NCCc1ccccc1)c1c(F)c(F)c(F)c(F)c1F	0	-2	-2	-16	3	-5
CCOc1ccccc1NC(=O)C(Sc1ccccc1)c1ccccc1 (centres undefined)	-13	7	-12	8	53*	-1
CC(C)(C)C(=O)/C=c1\s/c(=C\c2ccc(-c3ccc([N+](=O)[O-])cc3)o2)c(=O)n1CC(=O)NC(N)=O	27	9	-10	-6	-4	-17
Cn1c(N)c(C(=O)CSc2nc3ccccc3c(=O)n2Cc2ccccc2)c(=O)n(C)c1=O	-91	3	67	52*	-12	nt
O=C(O)CCN1C(=O)/C(=C/c2cn(-c3ccccc3)nc2-c2cccs2)SC1=S	88*	30*	76*	84*	-95	-2
CN(C)S(=O)(=O)c1cccc(-n2sc3ccccc3c2=O)c1	32	56*	-8	-44	93*	-3
O=C(Cc1coc2cc3c(cc12)CCC3)OCc1cc(=O)n2c(n1)sc1ccccc12	51*	7	0	-16	-15	-3
CCOc1ccc(Oc2ccc(NC(=O)[C@@H](NC(N)=O)[C@@H](C)CC)cc2)cc1	-5	-8	3	5	-2	nt
O=C(N/N=C(\Cc1ncc[nH]1)c1ccccc1)c1cccnc1	-17	2	-19	-83	-7	-1
O=[N+]([O-])c1cccc(N/N=C/c2cccc3ccccc23)c1	59*	-1	11	-13	-3	-2
CCNC(=O)c1ccccc1SCC(=O)Nc1ccc(F)cc1	16	-3	-14	-15	3	2
Cc1nc(S/C(=C\c2ccc(OCc3ccccc3Cl)cc2)C(=O)O)n[nH]1	-27	-6	5	-36	0	-3
Cc1cc(=O)oc2cc(OCc3ccc(C(=O)N4CCN(c5ccc([N+](=O)[O-])cc5)CC4)cc3)ccc12	0	-2	-8	-5	-21	0
CCOc1cccc(CNCCO)c1OCc1ccc(Cl)cc1Cl	29	-2	4	72*	-9	-6
Cc1ccc2c(c1)C1CCCC3C1N2CC(=O)N3Cc1ccccc1 (centres undefined)	51*	-6	-15	-55	-20	-3
Cn1cccc1C(=O)C(=O)Nc1ccc(F)c(F)c1	14	1	-11	7	4	-1
CN1CCN(c2ccc([N+](=O)[O-])cc2/C=N/NC(=O)c2cccc([N+](=O)[O-])c2)CC1	91*	-1	-4	0	1	-3
O=C(O)/C(=C\c1ccco1)NC(=O)c1cccc2ccccc12	27	0	1	-10	127*	2
COc1cc(S(=O)(=O)NCCCN2CCOCC2)ccc1-n1cnnn1	34	2	70*	25	6	0
O=C(CNc1ccccc1)NNC1=NCCC1	13	0	89*	-13	-6	-5
O=C(COC(=O)/C=C/c1ccco1)NCc1ccc2c(c1)OCO2	9	5	6	-30	-2	-3
Oc1cccc(/C=N/Nc2nn3cnnc3c3ccccc23)c1	36	-2	-10	-10	-6	nt
CN(C)c1ccc(C(=O)NC2(N3CCC3=O)CCCC2)cc1	8	21	-9	-56	8	2
O=C(NCCc1cccs1)C1CC(c2ccccc2F)=NO1 (centres undefined)	2	7	-8	-38	-5	nt
SMILES	Mcl1-Noxa inh	eIF4E 4G PPI	14-3-3 Bad inh	Mcl1-Bid inh	NCF1 inh	Mcl-1 Bim block
CCOC(=O)C1CCN(c2c(NCCCN3CCN(Cc4ccccc4)CC3)c(=O)c2=O)CC1	16	-2	-4	52*	-4	0
COc1ccc(OCCNC(=O)c2ccccc2OCC(=O)N2CCCCC2)cc1	-13	-2	0	-7	-5	68*
COc1cc(-c2nc(-c3ccccc3)c(-c3cccs3)[nH]2)cc(OC)c1OC	-8	-21	4	-15	-34	5
CC(C)NC(=O)c1cc(=O)n(C)c(=O)n1C	-18	-6	88*	-12	5	-1
CC1CN(c2ccc(S(=O)(=O)N3CCCC3)cn2)CC(C)O1 (centres undefined)	10	4	2	-25	-8	nt
CN(c1ccc(O)cc1)c1nc(-c2cccs2)cs1	2	1	-6	-32	-102	0
Cc1ccc(-c2nnc(SCC(=O)NC3CC3)n2N)cc1	-19	-6	4	-23	-13	nt
COc1ccc(/C=C/C(O)=C(\C#N)c2nnc(N3CCOCC3)n2-c2ccccc2)cc1OC	9	-2	-5	10	2	1
CN1CCN(C2=C(Cl)C(=O)C(c3cnc(N4CCCCC4)s3)=C(Cl)C2=O)CC1	98*	54*[fluorescence artefact?]	83*[fluorescence artefact?]	79*	48*	32
Cc1cc(C)cc(OCC(=O)N/N=C/c2ccccn2)c1	-13	4	-7	-49	-18	nt
O=C(CCN1C(=O)COc2ccccc21)NCCN1CCOCC1	25	3	-8	-5	2	1
Cc1ccc(/C=N/n2cc(-c3ccccc3)[nH]c2=S)s1	54*	-4	-11	-47	-12	-8
Cc1ccc(S(=O)(=O)NCC2CCC(C(=O)NCCCN3CCOCC3)CC2)cc1 (centres undefined)	-2	3	6	-33	-1	1
CCOC(=O)N1CCN(Cc2ccccc2Cl)CC1	1	-1	75*	-13	-3	-1
COc1cccc(/C=C2/SC(=O)N(C)C2=O)c1OCc1ccc(C(=O)O)cc1	3	1	-7	-19	3	67*
CC1=C(C#N)C(=O)NC(=O)/C1=C\c1ccc(-c2cc(C)c(C)cc2[N+](=O)[O-])o1	100*	48*	64	92*	4	1
CC(C)CNC(=O)COC(=O)c1ccccc1SCC(=O)NCC(C)C	3	-5	-20	-6	-1	0
CCCCN=C1NN=C(c2cc3ccccc3o2)CS1	70*	-9	-8	-45	-45	-1
